# Source: PubChem
# POLI inh – blocks human DNA polymerase iota activity; Pol iota fluorescent replication assay, 10 min; Potency, µM (doses to about 115 µM), without a hit: top-dose activity, negative = inhibition, most hits filed as inhibitors; 390,000 tested, 1% active
#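 Pol iota at 10 nM preincubated 15 min with compounds at room temperature; reaction started with fluorescent substrate, 50 nM final. Fluorescence read kinetically at 0 and 10 min; buffer-only wells as negative control.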
# FEN1 inh-1 – inhibitors of human flap endonuclease 1; P39748; Recombinant FEN1 flap cleavage, fluorescence, 15 min; Potency, µM (highest dose often 114 µM), without a hit: at the highest dose activity change, negative = inhibition, most hits filed as inhibitors; 390,000 tested, 0.35% active; also: % is scaled to controls: 0 for no effect and ±100 for the full control effect; nearly all actives have a fitted effect of over 65% in size
#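 Nuclease activity of 10 nM FEN1 was measured after 15 min of room-temperature exposure to titrated compounds, by adding 50 nM flap substrate and reading plates at 0 and 15 min.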
# POLB inh – inhibitors of human DNA polymerase beta. 340,000 tested, 1.3% active. Pol beta primer extension/strand displacement, fluorescence kinetic. P06746. Potency, µM (series often up to 114 µM), inactives show top-dose activity change, negative = inhibition, hits mostly inhibitors; also: % is scaled to controls: 0 for no effect and ±100 for the full control effect
#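 Values derive from four-parameter Hill fits of normalized kinetic data: reads at 0 and 10 min following addition of 50 nM substrate to 10 nM Pol beta preincubated 15 min with compound.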
# WRN helicase inh – WRN helicase (human) inhibition. WRN helicase unwinding, fluorescent forked duplex, kinetic. Potency, µM (top dose mostly 114 µM), for inactives: top-dose activity change, negative = inhibition, most hits filed as inhibitors. 360,000 tested, 0.46% active. AID 651768; also: % is scaled to controls: 0 for no effect and ±100 for the full control effect; nearly all actives have a fitted effect of over 55% in size
#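 WRN at 20 nM final preincubated with compound 15 min at room temperature; reaction started with 100 nM fluorophore/quencher forked duplex oligonucleotide and 2 mM ATP final. Unwinding followed kinetically by red fluorescence (ex 525, em 598 nm).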
# POLH inh – inhibitors of human DNA polymerase eta; Q9Y253; recombinant Pol eta, fluorescent DNA replication assay; Potency, µM (titrated, usually from 114 µM), for inactives: at the top dose activity change, negative = inhibition, actives largely listed as inhibitors; 390,000 tested, 1.2% active; AID 588591; also: % is scaled to controls: 0 for no effect and ±100 for the full control effect
#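 Pol eta at 10 nM preincubated with compounds 15 min at room temperature; reaction started with fluorescent substrate (50 nM final) and read kinetically at 0 and 10 min.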
# POLK inh – blocks human DNA polymerase kappa activity. Q9UBT6. purified Pol kappa, fluorescent DNA synthesis assay, 10 min. Potency, µM (titrated, usually from 107 µM), for the others: at the highest dose activity, negative = inhibition, actives largely listed as inhibitors. 400,000 tested, 0.53% active. AID 588579; also: % is scaled to controls: 0 for no effect and ±100 for the full control effect
# Target sequence (Q9UBT6 whole entry, looked up): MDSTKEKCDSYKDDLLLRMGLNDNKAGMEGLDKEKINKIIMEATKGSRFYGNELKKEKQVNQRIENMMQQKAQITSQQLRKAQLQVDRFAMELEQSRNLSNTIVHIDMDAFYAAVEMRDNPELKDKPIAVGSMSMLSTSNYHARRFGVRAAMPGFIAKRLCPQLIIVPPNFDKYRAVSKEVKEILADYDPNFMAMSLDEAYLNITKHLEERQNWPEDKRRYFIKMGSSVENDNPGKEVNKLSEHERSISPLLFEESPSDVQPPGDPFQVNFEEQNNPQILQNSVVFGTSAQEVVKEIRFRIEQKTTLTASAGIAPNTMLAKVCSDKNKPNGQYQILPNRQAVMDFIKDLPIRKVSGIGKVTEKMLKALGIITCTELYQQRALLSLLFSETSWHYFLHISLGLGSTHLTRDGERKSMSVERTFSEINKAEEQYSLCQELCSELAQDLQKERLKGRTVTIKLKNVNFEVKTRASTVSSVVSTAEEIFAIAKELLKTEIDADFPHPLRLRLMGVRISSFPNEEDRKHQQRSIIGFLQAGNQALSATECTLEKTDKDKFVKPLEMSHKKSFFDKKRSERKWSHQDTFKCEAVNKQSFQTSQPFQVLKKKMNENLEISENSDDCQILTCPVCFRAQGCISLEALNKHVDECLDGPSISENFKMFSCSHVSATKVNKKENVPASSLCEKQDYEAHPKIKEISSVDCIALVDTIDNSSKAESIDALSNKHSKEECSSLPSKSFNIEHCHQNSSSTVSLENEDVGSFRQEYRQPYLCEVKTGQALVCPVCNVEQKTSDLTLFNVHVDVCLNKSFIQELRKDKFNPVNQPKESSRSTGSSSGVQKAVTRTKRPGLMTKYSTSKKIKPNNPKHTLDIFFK
#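 10 nM Pol kappa was preincubated with compounds for 15 min at room temperature. Reaction started with 50 nM (final) substrate. Fluorescence read kinetically at 0 and 10 min.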
# FEN1 inh-2 – FEN1 inhibition, cherry-pick retest; Potency, µM, usual class: inhibitors; shares compounds with FEN1 inh-1; AID 720498; 880 tested, 79% active; FEN1 flap cleavage, TAMRA/BHQ2 fluorogenic DNA substrate; also: nearly all actives have a fitted effect of over 60% in size
# Numbers without * were called inactive; ? = inconclusive; · = no result shown; [ ] = another dose, or the depositor's remark. Most compounds without a hit are left out; they make up all but 2.4% or so of the library. Calls follow the shape of the dose curve; as a rule, active = well fitted curve in the direction sought with a large enough effect; inconclusive = small, poorly fitted or top-dose-only effect, or another doubt; inactive = no such curve, though single readings can be large; an effect the other way counts as inactive or inconclusive. Potency is read from the fitted curve at half-maximal effect.
SMILES,POLI inh,FEN1 inh-1,POLB inh,WRN helicase inh,POLH inh,POLK inh,FEN1 inh-2
O=C(Cc1ccccc1)NCC(=O)OCC(=O)c1cccc2ccccc12,0%,-15%,·,·,·,0%,·
CN1CCN(c2nc3c(=O)[nH]c(N)nc3n2C2OC(CO)C(O)C2O)CC1 (stereo unspecified),15%,15%,·,·,·,-8%,·
O=c1c(-c2cc(-c3ccc(F)cc3)nc3c2COc2ccc(Cl)cc2-3)coc2ccc(F)cc12,27%,-4%,2%,·,-10%,-5%,·
O=C1c2ccc3c4c(ccc(c24)C(=O)N1CCCCO)C(=O)N(CCCCO)C3=O,?,?,2%,-8%[11.6 µM],-15%,-3%,30*
O=C(c1ccc2c3c(cccc13)C(=O)N(O)C2=O)N1CCCCC1,-4%,11µM*,2%,-6%[11.6 µM],-5%,1%,3*
CN(Cc1cccs1)c1ncnc2ccc(-c3ccc4cnn(C)c4c3)cc12,·,·,·,·,·,·,34*
CCN(CC)C(=O)c1sc2c(c1C)c(=O)n(CCc1ccccc1)c(=O)n2Cc1ccc(C)cc1,-7%,9%,-10%,·,-19%,-1%[60.1 µM],·
CN1C=C/C(=C\c2cc[n+](C)c3ccccc23)c2ccccc21,12%,28µM*,?,40µM*,-30%,1%,8.5*
CCOC(=O)Cc1cc(=O)n2[nH]c(C)c(-c3ccccc3)c2n1,?,-8%,?,-11%[57.1 µM],5%,?,·
COc1ccc2cc(CNc3ccccc3)c(=O)n(CC(=O)Nc3ccc(C)cc3C)c2c1,-9%,-1%,1%,·,-5%,3%,·
COc1cc2c(Cc3ccccc3)cncc2cc1O,19%,2%,·,-1%[11.6 µM],0%,89µM*,?
Cc1ccc(NC(=O)Cn2c(=O)n(Cc3ccccc3)c(=O)c3c(C)c(C)sc32)c(C)c1,?,-3%,15%,·,·,-16%,·
O=C(O)c1cc(NS(=O)(=O)c2ccc(N3CCOCC3)c([N+](=O)[O-])c2)cc(C(=O)O)c1,7%,-1%,-2%,-18%,4%,-7%,·
O=C(COC(=O)c1ccc([N+](=O)[O-])o1)Nc1cccc(S(=O)(=O)N2CCOCC2)c1,119%,28µM*,11%,6%,-15%,-9%,19*
CC(C)OCC(O)CN1CCN(CCN2C(=O)c3cccc4cccc(c34)C2=O)CC1 (stereo unspecified),18%,-23%,?,19%,-14%,-22%,·
COc1ccc(Cn2c(-c3ccco3)nc3c(c(=O)c4ccccc4n3C)c2=O)cc1,-25%,22µM*,?,-1%[11.6 µM],-13%,-6%,30*
S=c1[nH]nc(-c2ccc(Cl)cc2)n1/N=C/c1ccco1,8%,-14%,-1%,-9%,7%,-11%,·
Cc1ccc2occ(CC(=O)Nc3ccc(S(=O)(=O)N4CCC(C)CC4)cc3)c2c1,-17%,-15%,?,·,-20%,0%,·
CC[C@H](C)[C@H](NC(=O)CNC(=O)[C@H](CCCNC(=N)N)NC(=O)CNC(=O)[C@@H](NC(=O)[C@H](Cc1ccc(O)cc1)NC(=O)[C@H](Cc1c[nH]c2ccccc12)NC(=O)[C@H](C)NC(=O)[C@@H]1CCCN1C(=O)[C@H](CC(N)=O)NC(=O)[C@@H](NC(=O)[C@H](CC(=O)O)NC(=O)[C@@H]1CCCN1C(=O)[C@@H](N)[C@@H](C)O)[C@@H](C)CC)[C@@H](C)O)C(=O)N[C@@H](CCCNC(=N)N)C(=O)N1CCC[C@H]1C(=O)N[C@H](C(=O)NCC(=O)N[C@@H](CCCNC(=N)N)C(=O)N[C@@H](Cc1ccccc1)C(N)=O)C(C)C,·,·,·,·,·,-4%[12 µM],·
O=C1CN(C(=O)COC(=O)c2ccc([N+](=O)[O-])o2)c2ccccc2N1,?,?,·,1%[11.6 µM],?,-25%,19*
CCOC(=O)C1CCCN(S(=O)(=O)c2cc(-c3onc(C)c3C)ccc2OC)C1 (stereo unspecified),15%,9%,-25%,·,-21%,-13%,·
Cc1cc(C)cc(N=Cc2ccc([N+](=O)[O-])s2)c1,79µM*,?,?,-2%[11.6 µM],32µM*,-19%,5.4*
CC(C)Cn1c(N)c(C(=O)COC(=O)c2cc(-c3ccccc3)nc3ccccc23)c(=O)n(C)c1=O,24%,11%,22%,7%,-17%,5%,·
CCc1ccc(NC(=O)Cn2c(=O)n(Cc3ccco3)c(=O)c3cccnc32)cc1,-20%,15%,-1%,·,0%,-2%,·
CCn1c(C)cc(/C=C2\SC(=O)N(CC(=O)Nc3ccc(C)c(C)c3)C2=O)c1C,2%,-2%,1%,5%,-17%,-1%,·
SMILES,POLI inh,FEN1 inh-1,POLB inh,WRN helicase inh,POLH inh,POLK inh,FEN1 inh-2
O=C1c2cccc3c(Cl)ccc(c23)C(=O)N1O,?,0.5µM*,?,?,-21%,-12%,1.1*
COc1ccc(-c2ccc(OC)c(C3C4C=CCCC4(C)C(=O)N3Cc3ccccc3)c2)cc1 (stereo unspecified),-3%,-16%,·,·,·,-22%,·
Cc1ccc(Cn2c(=O)n(-c3cc(C)cc(C)c3)c(=O)c3oc4ccccc4c32)cc1,18%,10%,15%,·,-17%,-6%,·
Cc1noc(C)c1-c1nccc(N2CCN(C)CC2)n1,·,·,·,·,·,-1%[60.1 µM],·
C[N+]1(CC(=O)c2ccc3ccccc3c2)CCOCC1,39%,-22%,·,·,·,2%,·
COc1cccc2c1C(=N)c1c(O)c3c(c(O)c1C2=O)CC(O)(C(C)=O)CC3OC1CC(N)C(O)C(C)O1 (stereo unspecified),?,11µM*,·,?,?,?,24*
CN(C)CCCNc1ncnc2ccc(-c3ccc4c(c3)OCO4)cc12,·,·,·,·,·,·,30*
COc1ccc(-c2c(-c3ccccc3)c(C(=O)C(=O)NCCCN(C)C)n3ccc4cc(OC)c(OC)cc4c23)cc1OC,102%,40µM*,-41%,-10%,?,?,34*
CCC1S/C(=N/C(=O)NC2CCCCC2)NC1=O (stereo unspecified),?,-4%,15%,4%,-4%,1%,·
CCc1nnc(N/N=C/c2c(Cl)cccc2Cl)n1N,13µM*,7%,15%,-8%[11.6 µM],-2%,-6%,?
CCOc1ccc(CNC(=O)C2CCN(c3nnc(C)c4c(C)n(-c5ccc(C)cc5)nc34)CC2)cc1,?,?,7.9µM*,-32%[11.6 µM],?,-37%,?
CCN(C(=O)COC(=O)c1ccc([N+](=O)[O-])o1)C1CCCCC1,?,-16%,·,18%,89µM*,?,17*
Nc1c(C(=O)O)ccc2c1C(=O)c1ccccc1C2=O,?,50µM*,?,?,-29%,-13%,34*
C/C(=N\Nc1nc2ccccc2c(=O)n1O)c1ccco1,18µM*,?,?,-14%[11.6 µM],?,-23%,30*
Cc1c(C)c2cccnc2c2ncccc12,-27%,16µM*,·,-7%[11.6 µM],-4%,-23%,43*
CC(C)(C)N(Cc1ccccc1)C(=O)COC(=O)c1ccc([N+](=O)[O-])o1,1%,?,·,6%,?,-2%,21*
CCN1/C(=C/c2ccc3cc(C)ccc3[n+]2CC)Sc2ccc3sccc3c21,4%,?,·,-22%,?,-13%,·
O=C(Nc1nnc(C2CCCCC2)s1)C1CC(=O)N(c2ccccc2)C1 (stereo unspecified),63%,2%,3%,-1%,-15%,4%,·
